# Measurements: PubChem BioAssay (NCI)
# Compounds without any hit were thinned out: in the full panel of roughly 79,000, 15% have a hit. Unmarked numbers belong to inactive results. Calls of active or inactive are those of the source. No stated cut-off is given here; in the data, active means growth inhibition above about 70%; inactive means the rest.
# Experiments:
# [1] = NCI Yeast Anticancer Drug Screen. Data for the rad52 strain (AID 147);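 further: 0% = growth of vehicle-treated control cultures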; details: S. cerevisiae rad52 mutant growth inhibition, active compounds read high
# Method in brief: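 Inhibition of yeast growth, referenced to vehicle controls, was the measured output for a strain with defective DNA damage repair.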
# [2] = NCI Yeast Anticancer Drug Screen. Data for the rad50EPP+ strain (AID 151);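 further: 0% = growth of vehicle-treated control cultures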; details: S. cerevisiae rad50 mutant strain, active compounds read high
# Method in brief: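 Genetically defined yeast (rad50EPP+, DNA damage repair alteration) is grown with compound, and inhibition of growth is expressed relative to vehicle-treated controls.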
# [3] = NCI Yeast Anticancer Drug Screen. Data for the mgt1 strain (AID 153); details: S. cerevisiae mgt1 mutant growth inhibition, active compounds read high
# Method in brief: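 In the mgt1 strain, test compounds were added and growth inhibition was determined relative to vehicle-treated controls.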
# [4] = NCI Yeast Anticancer Drug Screen. Data for the rad50 strain (AID 155);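 further: 0% = growth of vehicle-only cultures of the same strain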; details: S. cerevisiae rad50 strain growth inhibition, active compounds read high
# Method in brief: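 Inhibition values express reduced yeast growth in compound-treated cultures relative to vehicle-treated controls.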
# [5] = NCI Yeast Anticancer Drug Screen. Data for the mec2-1 strain (AID 157); details: S. cerevisiae mec2-1 strain, active compounds read high
# Method in brief: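 Each compound was tested on mec2-1 yeast, a strain altered in DNA damage repair or cell cycle control. Growth inhibition is reported relative to vehicle.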
# [6] = NCI Yeast Anticancer Drug Screen. Data for the rad14 strain (AID 159);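 further: 0% = growth of vehicle-treated control cultures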; details: S. cerevisiae rad14 strain growth inhibition, active compounds read high
# Method in brief: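 A mutant yeast strain defective in DNA damage repair is treated with compound; inhibition of its growth is scored against untreated, vehicle-exposed cultures.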
# [7] = NCI Yeast Anticancer Drug Screen. Data for the sgs1 mgt1 strain (AID 161);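 further: 0% = growth of cultures given vehicle only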; details: S. cerevisiae sgs1 mgt1 strain, active compounds read high
# Method in brief: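 Inhibition of yeast growth, normalised to vehicle-treated controls, is reported for a strain bearing genetic alterations in DNA damage repair.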
# [8] = NCI Yeast Anticancer Drug Screen. Data for the CLN2oe strain (AID 163);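 further: 0% = growth of vehicle-only control cultures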; details: S. cerevisiae CLN2oe strain, active compounds read high
# Method in brief: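 First, the altered yeast strain was treated with each compound; second, its growth was measured; finally, inhibition was derived by comparison with vehicle controls.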
# [9] = NCI Yeast Anticancer Drug Screen. Data for the cln2 rad14 strain (AID 165);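 further: 0% = growth equal to vehicle treated cultures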; details: S. cerevisiae cln2 rad14 strain, active compounds read high
# Method in brief: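 Test compounds were added to cln2 rad14 yeast cultures; inhibition of growth was then determined by comparison with vehicle treatment.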
# [10] = NCI Yeast Anticancer Drug Screen. Data for the bub3 strain (AID 167); details: S. cerevisiae bub3 mutant strain, active compounds read high
# Method in brief: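 Steps: expose the mutant yeast strain to compound; grow alongside vehicle-treated cultures; measure growth; express inhibition against the vehicle cultures.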
# [11] = NCI Yeast Anticancer Drug Screen. Data for the wt2 strain (AID 169);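 further: 0% = growth of vehicle-treated yeast cultures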; details: S. cerevisiae wt2 strain growth inhibition, active compounds read high
# Method in brief: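 The panel's yeast strains carry defined changes in DNA repair or cell cycle genes. Each strain is grown with compound, and growth loss is scored relative to vehicle.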
# [12] = NCI Yeast Anticancer Drug Screen. Data for the mlh1 strain (AID 171);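 further: 0% = growth of vehicle-treated control cultures of the same strain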; details: S. cerevisiae mlh1 strain growth inhibition, active compounds read high
# Method in brief: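 Inhibition values reflect reduced yeast growth in the presence of compound, referenced to vehicle controls, using a strain chosen for its alteration in DNA repair or cell cycle control.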
# [13] = NCI Yeast Anticancer Drug Screen. Data for the sgs1 strain (AID 173);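 further: 0% = growth of vehicle-only control cultures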; details: S. cerevisiae sgs1 mutant, active compounds read high
# Method in brief: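 Vehicle-treated cultures served as reference for growth inhibition of a yeast strain altered in DNA damage repair or cell cycle control after compound exposure.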
# [14] = NCI Yeast Anticancer Drug Screen. Data for the mlh1 rad18 strain (AID 175); details: S. cerevisiae mlh1 rad18 strain growth inhibition, active compounds read high
# Method in brief: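 Inhibition values reflect reduced growth of mutant yeast versus vehicle-treated controls following compound exposure; the mutations affect DNA damage repair.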
# [15] = NCI Yeast Anticancer Drug Screen. Data for the rad18 strain (AID 177); details: S. cerevisiae rad18 mutant growth inhibition, active compounds read high
# Method in brief: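 Steps: expose repair-mutant yeast to compound; measure growth; express as inhibition relative to vehicle control.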
# [16] = NCI Yeast Anticancer Drug Screen. Data for the wt1 strain (AID 149);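 further: 0% = growth of vehicle-treated wt1 cultures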; details: S. cerevisiae wt1 strain (SPY 50644) growth inhibition, active compounds read high
# Method in brief: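 Compounds are added to wt1 yeast cultures. Growth is then measured. Inhibition is expressed relative to vehicle-treated controls.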
# [17] = at 5.0 µM (retest, dose inferred, filed as 0.5)
# [18] = at 50.0 µM (retest, dose inferred, filed as 5.0)
smiles,measurement,setting,value
CC(CN(C)C)C(=O)/C=C/c1ccc(Cl)c(Cl)c1 (stereo unspecified),growth inhibition,[1]; at 1.2 µM,7%
same,growth inhibition,[1]; at 3.7 µM,15%
same,growth inhibition,[1]; at 11.0 µM,29%
same,growth inhibition,[1]; at 33.0 µM,73% (active)
same,growth inhibition,[1]; at 100.0 µM,95% (active)
same,growth inhibition,[2]; at 1.2 µM,2%
same,growth inhibition,[2]; at 3.7 µM,10%
same,growth inhibition,[2]; at 11.0 µM,27%
same,growth inhibition,[2]; at 33.0 µM,61%
same,growth inhibition,[2]; at 100.0 µM,89% (active)
same,growth inhibition,[3]; at 1.2 µM,4%
same,growth inhibition,[3]; at 3.7 µM,3%
same,growth inhibition,[3]; at 11.0 µM,13%
same,growth inhibition,[3]; at 33.0 µM,83% (active)
same,growth inhibition,[3]; at 100.0 µM,98% (active)
same,growth inhibition,[4]; at 1.2 µM,0%
same,growth inhibition,[4]; at 3.7 µM,-3%
same,growth inhibition,[4]; [17],-9%
same,growth inhibition,[4]; at 11.0 µM,20%
same,growth inhibition,[4]; at 33.0 µM,66%
same,growth inhibition,[4]; [18],3%
same,growth inhibition,[4]; at 50.0 µM,99.2% (active)
same,growth inhibition,[4]; at 100.0 µM,95% (active)
same,growth inhibition,[5]; at 1.2 µM,4%
same,growth inhibition,[5]; at 3.7 µM,5%
same,growth inhibition,[5]; [17],4%
same,growth inhibition,[5]; at 11.0 µM,14%
same,growth inhibition,[5]; at 33.0 µM,48%
same,growth inhibition,[5]; [18],-10%
same,growth inhibition,[5]; at 50.0 µM,99.4% (active)
same,growth inhibition,[5]; at 100.0 µM,97% (active)
same,growth inhibition,[6]; at 1.2 µM,6%
same,growth inhibition,[6]; at 3.7 µM,9%
same,growth inhibition,[6]; at 11.0 µM,22%
same,growth inhibition,[6]; at 33.0 µM,50%
same,growth inhibition,[6]; at 100.0 µM,96% (active)
same,growth inhibition,[7]; [17],-4%
same,growth inhibition,[7]; [18],8%
same,growth inhibition,[7]; at 50.0 µM,99.6% (active)
same,growth inhibition,[8]; at 1.2 µM,3%
same,growth inhibition,[8]; at 3.7 µM,5%
same,growth inhibition,[8]; at 11.0 µM,10%
same,growth inhibition,[8]; at 33.0 µM,29%
same,growth inhibition,[8]; at 100.0 µM,74% (active)
same,growth inhibition,[9]; [17],-3%
same,growth inhibition,[9]; [18],-7%
same,growth inhibition,[9]; at 50.0 µM,97% (active)
same,growth inhibition,[10]; at 1.2 µM,3%
same,growth inhibition,[10]; at 3.7 µM,5%
same,growth inhibition,[10]; [17],-16%
same,growth inhibition,[10]; at 11.0 µM,16%
same,growth inhibition,[10]; at 33.0 µM,69%
same,growth inhibition,[10]; [18],82% (active)
same,growth inhibition,[10]; at 50.0 µM,99.2% (active)
same,growth inhibition,[10]; at 100.0 µM,97% (active)
same,growth inhibition,[11]; at 1.2 µM,2%
same,growth inhibition,[11]; at 3.7 µM,6%
same,growth inhibition,[11]; at 11.0 µM,14%
same,growth inhibition,[11]; at 33.0 µM,70% (active)
same,growth inhibition,[11]; at 100.0 µM,98% (active)
same,growth inhibition,[12]; at 1.2 µM,4%
same,growth inhibition,[12]; at 3.7 µM,6%
same,growth inhibition,[12]; at 11.0 µM,15%
same,growth inhibition,[12]; at 33.0 µM,74% (active)
same,growth inhibition,[12]; at 100.0 µM,98% (active)
same,growth inhibition,[13]; at 1.2 µM,4%
same,growth inhibition,[13]; at 3.7 µM,9%
same,growth inhibition,[13]; at 11.0 µM,25%
same,growth inhibition,[13]; at 33.0 µM,84% (active)
same,growth inhibition,[13]; at 100.0 µM,98% (active)
same,growth inhibition,[14]; [17],-7%
same,growth inhibition,[14]; [18],-21%
same,growth inhibition,[14]; at 50.0 µM,99.2% (active)
same,growth inhibition,[15]; at 1.2 µM,5%
same,growth inhibition,[15]; at 3.7 µM,15%
same,growth inhibition,[15]; at 11.0 µM,40%
same,growth inhibition,[15]; at 33.0 µM,84% (active)
same,growth inhibition,[15]; at 100.0 µM,97% (active)
CCCCCCCCSC1=C(Cl)C(=O)C(OC)=C(OC)C1=O,growth inhibition,[1]; at 1.2 µM,-25%
same,growth inhibition,[1]; at 3.7 µM,-19%
same,growth inhibition,[1]; at 11.0 µM,15%
same,growth inhibition,[1]; at 33.0 µM,53%
same,growth inhibition,[1]; at 100.0 µM,87% (active)
same,growth inhibition,[16]; at 1.2 µM,-55%
same,growth inhibition,[16]; at 3.7 µM,-23%
same,growth inhibition,[16]; at 11.0 µM,-17%
same,growth inhibition,[16]; at 33.0 µM,0%
same,growth inhibition,[16]; at 100.0 µM,88% (active)
same,growth inhibition,[3]; at 1.2 µM,-30%
same,growth inhibition,[3]; at 3.7 µM,-41%
same,growth inhibition,[3]; at 11.0 µM,-24%
same,growth inhibition,[3]; at 33.0 µM,17%
same,growth inhibition,[3]; at 100.0 µM,85% (active)
same,growth inhibition,[4]; at 1.2 µM,-25%
same,growth inhibition,[4]; at 3.7 µM,-16%
same,growth inhibition,[4]; [17],25%
same,growth inhibition,[4]; at 11.0 µM,-17%
same,growth inhibition,[4]; at 33.0 µM,19%
same,growth inhibition,[4]; [18],68%
same,growth inhibition,[4]; at 50.0 µM,22.6%
same,growth inhibition,[4]; at 100.0 µM,83% (active)
same,growth inhibition,[5]; at 1.2 µM,-37%
same,growth inhibition,[5]; at 3.7 µM,-30%
same,growth inhibition,[5]; [17],24%
same,growth inhibition,[5]; at 11.0 µM,-4%
same,growth inhibition,[5]; at 33.0 µM,13%
same,growth inhibition,[5]; [18],68%
same,growth inhibition,[5]; at 50.0 µM,54.1%
same,growth inhibition,[5]; at 100.0 µM,80% (active)
same,growth inhibition,[6]; at 1.2 µM,-32%
same,growth inhibition,[6]; at 3.7 µM,-11%
same,growth inhibition,[6]; at 11.0 µM,-14%
same,growth inhibition,[6]; at 33.0 µM,2%
same,growth inhibition,[6]; at 100.0 µM,66%
same,growth inhibition,[7]; [17],22%
same,growth inhibition,[7]; [18],10%
same,growth inhibition,[7]; at 50.0 µM,69.1%
same,growth inhibition,[9]; [17],13%
same,growth inhibition,[9]; [18],-24%
same,growth inhibition,[9]; at 50.0 µM,35.1%
same,growth inhibition,[10]; at 1.2 µM,-40%
same,growth inhibition,[10]; at 3.7 µM,-30%
same,growth inhibition,[10]; [17],20%
same,growth inhibition,[10]; at 11.0 µM,-43%
same,growth inhibition,[10]; at 33.0 µM,-15%
same,growth inhibition,[10]; [18],6%
same,growth inhibition,[10]; at 50.0 µM,59%
same,growth inhibition,[10]; at 100.0 µM,57%
same,growth inhibition,[11]; at 1.2 µM,-31%
same,growth inhibition,[11]; at 3.7 µM,-19%
same,growth inhibition,[11]; at 11.0 µM,-46%
same,growth inhibition,[11]; at 33.0 µM,-11%
same,growth inhibition,[11]; at 100.0 µM,87% (active)
same,growth inhibition,[12]; at 1.2 µM,-38%
same,growth inhibition,[12]; at 3.7 µM,-31%
same,growth inhibition,[12]; at 11.0 µM,6%
same,growth inhibition,[12]; at 33.0 µM,27%
same,growth inhibition,[12]; at 100.0 µM,78% (active)
same,growth inhibition,[13]; at 1.2 µM,-42%
same,growth inhibition,[13]; at 3.7 µM,-27%
same,growth inhibition,[13]; at 11.0 µM,8%
same,growth inhibition,[13]; at 33.0 µM,3%
same,growth inhibition,[13]; at 100.0 µM,80% (active)
same,growth inhibition,[14]; [17],36%
same,growth inhibition,[14]; [18],84% (active)
same,growth inhibition,[14]; at 50.0 µM,79.3% (active)
same,growth inhibition,[15]; at 1.2 µM,-15%
same,growth inhibition,[15]; at 3.7 µM,-26%
same,growth inhibition,[15]; at 11.0 µM,1%
same,growth inhibition,[15]; at 33.0 µM,58%
same,growth inhibition,[15]; at 100.0 µM,85% (active)
